Screens deposited in PubChem BioAssay by several laboratories.
F508del corr = F508del CFTR correction, initial screen, CFBE line, single point. CFBE cells, YFP halide quenching; stimulated with forskolin plus potentiator P3; % fluorescence drop versus neutral controls. activity (quench increase), % at 7.58 µM. actives 0.36% (n = 350,000). AID 720511, 2013;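 active = mean added fluorescence quench of at least 8% versus neutral control, with both replicates also reaching 8%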;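 note: cells transiently co-express mutant CFTR-F508del with the halide-sensitive YFP; corrector assay measuring rescue of mutant channel to the surface after 24 h compound exposure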
MPTP inh = mitochondrial permeability transition pore inhibitors, primary screen, biochemical, isolated mouse mitochondria, absorbance; Ca2+ swelling absorbance, 30 min; inhibition, % at 10 µM; actives 1.4% (n = 360,000);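 active = inhibition of 50% or more, scaled per plate between neutral and stimulator controls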;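 note: 0% = DMSO wells given calcium and 100% = 1 mM EGTA wells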
NRP1-CendR mod = modulators of CendR peptide binding to NRP-1, primary screen, biochemical, fluorescence polarization, uHTS. Neuropilin-1 (Homo sapiens), O14786. FAM-RPARPAR peptide binding to NRP-1. inhibition, % at 25 µM. actives 0.85% (n = 360,000);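 active = inhibition or corrected inhibition above about 18%, plus a signal ratio from 0.5 to 1.5, limit read from the data, passing the limit was not always enough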
ATG4B inhibitor = ATG4B protease inhibitors, primary screen, biochemical, fluorescence, uHTS; Cysteine protease ATG4B (Homo sapiens), Q9Y4P1; ATG4B cleavage of LC3-PLA2, NBD-HPC fluorescence, 1 h; inhibition, % at 8.33 µM; actives 0.51% (n = 340,000); AID 504462, 2011; in the data active = inhibition above about 40%
Target sequence (Q9Y4P1 whole entry, looked up): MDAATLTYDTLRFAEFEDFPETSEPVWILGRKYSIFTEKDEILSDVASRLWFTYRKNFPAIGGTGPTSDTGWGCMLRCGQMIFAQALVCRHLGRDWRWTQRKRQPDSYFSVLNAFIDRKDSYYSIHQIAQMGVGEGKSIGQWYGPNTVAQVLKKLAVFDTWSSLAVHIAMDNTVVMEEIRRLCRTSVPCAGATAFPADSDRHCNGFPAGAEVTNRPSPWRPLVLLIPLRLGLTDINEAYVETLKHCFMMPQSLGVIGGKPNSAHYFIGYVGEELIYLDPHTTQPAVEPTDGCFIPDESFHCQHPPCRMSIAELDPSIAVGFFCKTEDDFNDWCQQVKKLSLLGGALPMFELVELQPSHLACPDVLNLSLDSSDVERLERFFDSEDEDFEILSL
SKN-1 block = suppressors of acrylamide-induced Pgst-4::GFP reporter in worms, primary screen, SKN-1 inhibitor project, whole organism, uHTS, GFP/RFP fluorescence ratio, strain VP596; inhibition, % at 21.8 µM; C. elegans VP596 Pgst-4::GFP/RFP ratio, 24 h; AID 624304, 2012; actives 0.49% (n = 360,000);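 active = interference check ratio from 0.5 to 1.5 plus GFP to RFP signal ratio inhibition reaching or exceeding a fixed threshold, cut at about 30% in these data, passing the limit was not always enough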
MPTP counter = fluorescence retest of MPTP screen hits in isolated mitochondria, single concentration; shares compounds with MPTP inh; membrane potential, Rhodamine 123 fluorescence; inhibition, % at 10 µM; actives 78% (n = 5,000); AID 624504, 2012; in the data active = inhibition above about 22%;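 note: 0% = DMSO vehicle and 100% = positive control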
MPTP abs DR = mitochondrial permeability transition pore inhibitors, dose response, biochemical, absorbance, uHTS hits | AID 651561, 2012 | isolated mitochondria swelling | shares compounds with MPTP inh | actives 58% (n = 780) | IC50, µM; in the data active = IC50 below about 20 µM
MPTP cs DR = fluorescent counter-screen in isolated mitochondria, dose response, counter-screen for MPTP inhibitor project, biochemical, fluorescence, uHTS hits; shares compounds with MPTP inh; isolated mitochondria counterscreen, fluorescence read-out; IC50, µM; actives 49% (n = 780); in the data active = IC50 below about 80 µM
* = called active by the depositor; i = inactive; / = no result shown. An excerpt weighted towards active compounds, which were near 2.7% of everything screened.

SMILES	F508del corr	MPTP inh	NRP1-CendR mod	ATG4B inhibitor	SKN-1 block	MPTP counter	others
C[C@H]1CN([C@@H](C)CO)C(=O)c2cccc(NS(=O)(=O)c3cn(C)cn3)c2O[C@@H]1CN(C)Cc1ccc(Cl)c(Cl)c1	-2	/	/	/	/	/
CC1CCCCN1S(=O)(=O)c1ccc(N(C(=O)c2cnccn2)C(C(=O)NC2CCCC2)c2cccs2)cc1 (stereo not given)	/	4	-2	-8	-9	/
CCN(CC)c1ccc2cc(S(=O)(=O)c3ccc(Cl)cc3)c(=O)oc2c1	-3	1	143	-9	-22	/
Cc1cccc(NC(=O)Cn2cc(C(=O)C3CC3)c3ccccc32)c1C	1	56*	0	4	-10	51*
CN(C)C(CNC(=O)c1cc(S(=O)(=O)N(C)Cc2ccccc2)ccc1Cl)c1ccco1 (stereo not given)	1	68*	7	2	5	70*
Cn1cnc(S(=O)(=O)N[C@@H]2C=C[C@H](CC(=O)NCC3CC3)O[C@@H]2CO)c1	2	/	/	/	/	/
C[C@H]1CN([C@@H](C)CO)C(=O)c2cccc(NC(=O)c3cnccn3)c2O[C@@H]1CN(C)C(=O)Nc1cccc2ccccc12	2	/	/	/	/	/
CC1CCc2c(C(=O)Nc3ccc(OC(F)(F)F)cc3)csc2C1 (stereo not given)	/	95*	-8	-2	-10	29*
O=C(COc1ccc(C(=O)c2ccccc2)cc1)Nc1cccnc1	-4	81*	11	-6	3	82*
CCCC(=O)Nc1nc(C)c(-c2csc(Nc3ccccc3OC)n2)s1	3	-3	-36	-11	-4	/
N#C/C(=N\Nc1cccc(C(F)(F)F)c1)C(=O)c1csc(-c2cccnc2)n1	1	84*	8	27	18	61*
Cc1c(C(=O)NC2CCN(Cc3ccccc3)C2)oc2c(Cl)cccc12 (stereo not given)	-2	63*	2	5	-8	-4	MPTP abs DR=>100;MPTP cs DR=>80
Nc1nc2ccc(Cl)cc2cc1C(=O)NCCc1c[nH]c2ccccc12	/	84*	-8	/	5	91*
FC(F)Sc1ccc(NC(=S)NC(c2ccccc2)c2ccccc2)cc1	3	98*	-1	-3	-9	63*
Cc1noc(C)c1NC(=O)Nc1ccc2c(c1)C(=O)N(C)[C@@H]1CC[C@H](CC(=O)N[C@H]3CCN(Cc4ccccc4)C3)O[C@@H]1CO2	3	/	/	/	/	/
O=C(Nc1ccccc1)c1cc([N+](=O)[O-])ccc1NC1CCCCC1	-1	51*	-4	-2	9	-1	MPTP cs DR=>80
C[C@H]1CCCCO[C@@H](CN(C)S(=O)(=O)c2cccs2)[C@@H](C)CN([C@@H](C)CO)C(=O)c2cc(NC(=O)Nc3ccc(C(F)(F)F)cc3)ccc2O1	5	/	/	/	/	/
CC(=O)N1[C@@H]2c3ccc(/C=C/c4ccccc4)c(=O)n3C[C@H]1[C@H](CO)[C@H]2C(=O)N1CCOCC1	-4	/	/	/	/	/
FC(F)(F)c1cc(-c2ccccc2)nc(N2CCCCC2)n1	/	67*	6	5	-1	-2	MPTP abs DR=i;MPTP cs DR=>80
CN(CC(=O)Nc1ccc(SC(F)F)cc1)C1CCCCC1	0	1	-8	-2	2	/
CC(C)(C)NC(=O)NC(=O)COC(=O)c1cccc(NS(=O)(=O)c2ccc(F)c(F)c2)c1	/	1	0	-3	-4	/
C[C@H]1CN([C@@H](C)CO)C(=O)c2ccccc2-c2ccccc2CO[C@@H]1CN(C)C(=O)c1ccc(F)cc1	0	/	/	/	/	/
CCCCN1C(=O)c2ccc(C(=O)Nc3cccc(C)c3C)cc2C1=O	/	0	10	-2	-12	/
O=C(CSC1=NS(=O)(=O)c2cc(Cl)ccc2N1)Nc1cccc(F)c1	0	62*	-16	-11	-2	56*
O=c1c2ccccc2oc2ccccc12	2	-2	-2	/	23	/
SMILES	F508del corr	MPTP inh	NRP1-CendR mod	ATG4B inhibitor	SKN-1 block	MPTP counter	others
CCCCOc1ccc(C(=O)Nc2ccncc2)cc1	/	102*	-3	-1	23	111*
Cc1cc(OCC(F)(F)C(F)(F)C(F)(F)C(F)(F)C(F)(F)C(F)F)nc(N)n1	/	45	2	1	16	/
CCC(C)C(=O)Nc1ccc(S(=O)(=O)N2CCCC2)cc1 (stereo not given)	-4	1	0	6	2	/
CC(C)(C)[S@](=O)N1Cc2cc(C(=O)NCc3ccncc3)nc(-c3cccc(-c4ccncc4)c3)c2[C@@H]1CCO	3	/	/	/	/	/
C=CCNCCCOc1ccc(C)cc1Br	/	81*	-11	1	9	2	MPTP abs DR=15*;MPTP cs DR=>80
Cc1ccc(Nc2ccc([N+](=O)[O-])cn2)cc1Cl	0	75*	-1	-2	2	69*
CO[C@H]1CN(C)C(=O)c2ccc(NC(C)=O)cc2OC[C@H](C)N(CCC(F)(F)F)C[C@H]1C	2	/	/	/	/	/
COC(=O)C1=C(C)NC2=C(C(=O)c3ccccc32)C1c1cccc(OC)c1 (stereo not given)	0	10	14	0	3	/
C[C@@H](NC(=O)C[C@@H]1CC[C@H](NC(=O)CN2CCOCC2)[C@@H](CO)O1)c1ccccc1	1	/	/	/	/	/
COCC(=O)N(C)C[C@@H]1Oc2cc(-c3cncnc3)ccc2S(=O)(=O)N([C@H](C)CO)C[C@@H]1C	0	/	/	/	/	/
O=C(COc1ccc(C(=O)c2ccccc2)cc1)NC1CCCCCC1	/	53*	1	10	-2	31*
CN(C)c1cc[n+](CC(=O)Nc2ccc(Oc3ccccc3)cc2)cc1	5	70*	8	3	-3	56*
COc1ccc(NC(=O)Cn2nnc(C(=O)NCCc3ccccc3)c2N)cc1	0	2	-43	-7	7	/
COCCCNC(=O)c1cc(-c2cccnc2)nc2ccccc12	-1	1	10	7	4	/
Cc1cc(C)cc(NC(=S)NCCSc2ccc(Cl)cc2)c1	1	87*	-1	9	1	98*
O=C(Nc1nc2ccc(F)cc2s1)C1CCN(S(=O)(=O)c2cc([N+](=O)[O-])ccc2Cl)CC1	/	96*	-6	11	-1	84*
O=C(NCC1CC1)[C@H]1N[C@H]2c3ccc(-c4ccccc4F)c(=O)n3C[C@H]2[C@@H]1CO	2	/	/	/	/	/
Cc1ccc(NC(=O)CNc2ccc(Cl)c(Cl)c2)cc1S(=O)(=O)N(C)C	/	96*	-10	-10	-6	94*
